Compound activity from PubChem BioAssay.
HCMV inh: blocks human cytomegalovirus replication. AID 1259415. 410,000 compounds, 4.5% hits. activity change, negative = inhibition, % at 57.5 µM. HFF cells, HCMV-luciferase reporter, 72 h; hits give low values; in the data active = activity change below about -60%; inconclusive = no clear call, values can overlap the other calls; inactive = above about -39%
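Luciferase read-out from HCMV-luciferase-infected HFFs (MOI 1 PFU/cell) 72 h post infection at 37C; compounds added after 16 h cell attachment; activity normalized between buffer-only basal and Salinomycin (10uM) inhibitor controls.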
Pf growth 48h: P. falciparum growth inhibition at 48 hours (one generation); P. falciparum luciferase growth in erythrocytes, 48 h; Potency, µM (series often up to 28.7 µM), inactives show at the top dose activity change, negative = inhibition, hits mostly inhibitors; 310,000 compounds, 5.9% hits; AID 504832; note: potency is the fitted concentration of half-maximal effect
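Luciferase-expressing parasites in RBCs, 2% Hct / 0.1% parasitemia final; RPMI 1640 + 0.5% Albumax; 37 C, 5% CO2, one generation; luminescence read-out, lower signal = inhibition.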
HCV inh: inhibitors of hepatitis C virus infection; Potency, µM (doses to about 41.8 µM), for inactives: at the top dose activity change, negative = inhibition, most hits filed as inhibitors; 340,000 compounds, 3.4% hits; AID 651820; Huh7.5.1 HCVcc-Cre infection, luciferase reporter, 44 h; note: potency is the fitted concentration of half-maximal effect
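Seed cells (1,000/well) for 4 h; treat with compound and infect with HCVcc-Cre, moi about 0.5. Incubate 44 h, then detect luciferase activity.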
Pf growth 96h: P. falciparum growth inhibition at 96 hours; Potency, µM (doses to about 28.7 µM), inactives show at the top dose activity change, negative = inhibition, actives largely listed as inhibitors; P. falciparum luciferase reporter growth, 96 h; 320,000 compounds, 6.9% hits; AID 504834; note: potency is the fitted concentration of half-maximal effect
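Erythrocytes infected with luciferase-expressing P. falciparum were dispensed at 2% hematocrit and 0.05% parasitemia (final), then incubated with compounds 96 hours at 37 C in 5% CO2. Luminescence after detection reagent addition reported growth.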
An asterisk follows results filed as active; [ ] = dose if it differs, or a comment. Rows were chosen to be rich in hits. Some 13% of all compounds tested hit in one or more screens of this group. Unless noted, calls come from the whole dose curve; as a rule, active = well fitted inhibition curve with a large enough effect; inconclusive = small, poorly fitted or top-dose-only effect, or another doubt; inactive = no such curve, though single readings can be large or run the other way. % is set by controls: 0 for no effect and ±100 for the full control effect.

COc1ccc(-c2cc(C)no2)cc1S(=O)(=O)N1CCOc2ccc(Cl)cc21 was read as HCMV inh inconclusive, Pf growth 48h inconclusive, HCV inh -2% and Pf growth 96h 10µM*.
Screening NC1=NC[C@H](CC2CCCCC2)N1CCc1cc(C(F)(F)F)cc(C(F)(F)F)c1 returned HCMV inh -100*, Pf growth 48h 2.9µM*, HCV inh 7% and Pf growth 96h 2.3µM*.
For CC(Sc1nnc(-c2ccccc2)c(-c2ccccc2)n1)C(=O)NCC1CCCO1 (centres undefined) the results were HCMV inh -20 and HCV inh -10%.
`Cc1ccc(CCNC(=O)c2cc3sccc3n2Cc2ccc(F)cc2)cc1` gave HCMV inh -14.
`Cc1c(Cl)cccc1NC(=O)CCS(=O)(=O)c1ccc2c(c1)CC(=O)N2C` gave HCMV inh -13.
For CCOc1ccc(Nc2oc(-c3ccc(COc4ccc(C)cc4)o3)nc2C#N)cc1 the results were HCMV inh -20.
COc1ccc(C)cc1NS(=O)(=O)c1ccc2[nH]c(=O)c(=O)[nH]c2c1 was read as HCMV inh 6.
Screening CCNc1ccc(-c2nc(-c3ccccn3)no2)cc1[N+](=O)[O-] returned HCMV inh -106*.
For Cc1cccc(NC(=S)NC2CC3CCCC(C2)N3Cc2cccs2)c1C (centres undefined) the results were HCMV inh 24, Pf growth 48h inconclusive, HCV inh -24% and Pf growth 96h 5.9µM*.
Screening O=C(COc1ccc(Cl)cc1)N1CCN(c2ccc([N+](=O)[O-])c(N3CCCCC3)c2)CC1 returned HCMV inh -3, Pf growth 48h inconclusive, HCV inh inconclusive and Pf growth 96h 10µM*.
For CCOC(=O)/C(C#N)=C1/C=CN(C)C(C)=N1 the results were HCMV inh 48, Pf growth 48h 13%, HCV inh 13% and Pf growth 96h -5%.
`COc1ccc2c(c1)c1c(c(=O)n(-c3ccccc3C)c(=O)n1CC(=O)N1CCCC1)n2C` gave HCMV inh -4.
For Cc1ccc(-c2csc(NC(=O)C3CSC4(C)CCC(=O)N34)n2)cc1 (centres undefined) the results were HCMV inh -11, Pf growth 48h 0%, HCV inh 5% and Pf growth 96h -7%.
`CCSc1ncc(Cl)c(C(=O)Nc2ccc(S(N)(=O)=O)cc2)n1` gave HCMV inh -85*, Pf growth 48h 5%, HCV inh 11% and Pf growth 96h 9.3µM*.
CCOC(=O)c1c(-c2ccc(C)o2)csc1NC(=O)CSc1nncs1 was read as HCMV inh inconclusive, Pf growth 48h 10µM*, HCV inh inconclusive and Pf growth 96h 31%.
For O=C(NCCO)c1cccc2c1C(=O)c1ccccc1-2 the results were HCMV inh -30, Pf growth 48h 33%, HCV inh 17% and Pf growth 96h 49%.
CCN(Cc1ccccc1)S(=O)(=O)c1cc(C(=O)NC(C)C2CC3CCC2C3)ccc1OC (centres undefined) was read as HCMV inh -88*, Pf growth 48h inconclusive, HCV inh 11µM* and Pf growth 96h inconclusive.
For Cc1cccc(N2C(=O)CN(Cc3sccc3C)C2=S)c1 the results were HCMV inh -25, Pf growth 48h inconclusive, HCV inh 7% and Pf growth 96h -4%.
`Cc1ccc(CC(=O)NCc2nc(-c3ccccc3)no2)cc1` gave HCMV inh -5.
`CSc1ncc(Cl)c(C(=O)Nc2c(C(=O)c3ccc(C)cc3)oc3ccccc23)n1` gave HCMV inh 0.
`CCC(C)Cn1c(/C=C/c2ccccc2)nc2ccccc21` (centres undefined) gave HCMV inh -4.
For CCOCc1cnc(C)nc1NCC(=O)c1c(C)[nH]c2ccccc12 the results were HCMV inh -80*, Pf growth 48h 2.1µM*, HCV inh 21% and Pf growth 96h 1.7µM*.
Screening CCOc1ccc(-n2c(=O)c3c4c(sc3n(Cc3cccc(C)c3)c2=O)CCCC4)cc1 returned HCMV inh -21.
Cc1ccc(CN2CCNC(=O)C2CC(=O)N(C)C(C2CC2)C2CC2)o1 (centres undefined) was read as HCMV inh 79, Pf growth 48h 31%, HCV inh 10% and Pf growth 96h 13µM*.
`COc1ccc(-c2nn(-c3ccccc3)cc2C(=O)Nc2cccc(S(=O)(=O)NC3=NCCC3)c2)cc1` gave HCMV inh -11 and HCV inh 11µM*.
Screening CCCNC1=C(N(C(C)=O)c2cccc(F)c2)C(=O)c2ccccc2C1=O returned HCMV inh -100*, Pf growth 48h -82%, HCV inh 7.9µM* and Pf growth 96h -24%.
`COc1ccc(NC(=O)C2CCN(c3nc(C)cc(C)n3)CC2)cc1` gave HCMV inh 3, Pf growth 48h -5%, HCV inh -8% and Pf growth 96h -17%.
Screening Cc1cc(C)nc(SCc2nnc(SCC(=O)Nc3ccc(C)c(C)c3)n2Cc2ccco2)n1 returned HCMV inh 33, Pf growth 48h inconclusive, HCV inh 25µM* and Pf growth 96h 13µM*.
`CC(Sc1ccccc1)C(=O)N1CCN(S(=O)(=O)c2ccccc2C(F)(F)F)CC1` (centres undefined) gave Pf growth 48h -4%, HCV inh 2% and Pf growth 96h -7%.
Screening O=C(Nc1cccc(C(=O)Nc2cccc(Br)c2)c1)c1ccccc1 returned HCMV inh -22, Pf growth 48h inconclusive, HCV inh 14µM* and Pf growth 96h inconclusive.
Screening O=C(CNC(=S)N(Cc1ccccc1)Cc1ccccc1F)NCc1ccccc1 returned HCMV inh inconclusive, Pf growth 48h 499%, HCV inh -10% and Pf growth 96h inconclusive.
CCc1ccc(NC(=O)Nc2ccc3c(c2)CCC3)cc1 was read as HCMV inh 60, Pf growth 48h 47%, HCV inh -3% and Pf growth 96h 22%.
`COc1cc2nc(NCc3ccccc3Cl)n3nc(-c4cccnc4)nc3c2cc1OC` gave HCMV inh -24.
Screening Cc1ccc(-c2cc(-c3ccc4c(c3)NC(=O)CO4)nc3c2COc2ccccc2-3)cc1 returned HCMV inh -2.
For COc1ccc(CNC(=O)C(c2cccs2)N(Cc2ccco2)C(=O)Cc2cccs2)cc1 (centres undefined) the results were HCMV inh -19, Pf growth 48h 13µM*, HCV inh inconclusive and Pf growth 96h 13%.
CCOC(=O)c1cnn(-c2c(Cc3ccccc3)c(C)nc3c(-c4ccccc4)c(C)nn23)c1N was read as HCMV inh -12, Pf growth 48h 12µM* and HCV inh inconclusive.
COc1cccc(-c2nnc(SCC(=O)NC3CCCCC3)o2)c1 was read as HCMV inh -9.
For CC1=CC(C)(C)Nc2ccc(OC(=O)c3cccnc3)cc21 the results were HCMV inh -92*, Pf growth 48h 5.2µM* and HCV inh inconclusive.
